Laboratory results: the supplement of paper PMC12645437, “Orthogonal IMiD-Degron Pairs Induce Selective Protein Degradation in Cells” (ACS Chemical Biology, 2025)
Over roughly 8,300 sequences, “log2 fold change of degron read counts, EGFP-low vs EGFP+ sorted cells (limma voom), compound-induced degradation” has its median near -1.1; the highest 2% begin near 3.2. What follows is part of a selection rich in the highest values, with near analogues and random picks from the rest.

Target: T1, CRBN, Q96SW2
T1 chain: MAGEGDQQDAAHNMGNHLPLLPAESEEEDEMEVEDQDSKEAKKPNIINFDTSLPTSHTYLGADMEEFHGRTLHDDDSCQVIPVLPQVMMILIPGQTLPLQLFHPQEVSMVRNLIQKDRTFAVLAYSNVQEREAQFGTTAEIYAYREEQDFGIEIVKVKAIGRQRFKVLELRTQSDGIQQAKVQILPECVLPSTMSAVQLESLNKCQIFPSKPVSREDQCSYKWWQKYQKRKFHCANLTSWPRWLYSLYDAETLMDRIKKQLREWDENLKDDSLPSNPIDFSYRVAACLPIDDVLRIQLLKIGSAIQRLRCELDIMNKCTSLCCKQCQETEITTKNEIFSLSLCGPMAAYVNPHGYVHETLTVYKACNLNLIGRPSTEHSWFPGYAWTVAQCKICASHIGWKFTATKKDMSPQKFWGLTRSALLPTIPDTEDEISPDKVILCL
Test: log2 fold change of degron read counts, EGFP-low vs EGFP+ sorted cells (limma voom), compound-induced degradation; higher = more compound-induced degradation of the degron-EGFP fusion; degrons are variants of IKZF1/3 zinc finger 2; compound dose not given here
Conditions: Jurkat, 18 h

[1] = compound: compound 19 (5-tert-butyl-thalidomide)
[2] = compound: compound 22 (5-morpholino-thalidomide)
[3] = compound: compound 33 (diphenyl IMiD analogue)
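Also: pooled lentiviral library of zinc finger degron-EGFP fusions in mCherry-positive Jurkat cells, FACS-sorted after compound exposure, with degron abundance counted by next-generation sequencing.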

| Sequence | log2 fold change of degron read counts [1] | log2 fold change of degron read counts [2] | log2 fold change of degron read counts [3] | log2 fold change of degron read counts (compound: thalidomide) |
| --- | --- | --- | --- | --- |
| FICPVCGATFTQKGNLLRHIKL [46F_47I_49P_50V_52G_53A_54T_55F_67L_, Q9UKT9] | -1.38 | 1.38 | 1.48 | 1.83 |
| FKCEICGHHFTQKGNLLRHIKL [46F_47K_49E_50I_52G_53H_54H_55F_67L_, Q9UKT9] | -3.82 | -3.97 | -3.56 | -3.72 |
| FNCNQCGRPFTQKGNLLRHIKL [46F_47N_49N_50Q_52G_53R_54P_55F_67L_, Q9UKT9] | -1.93 | -2 | -2.66 | -2.05 |
| FVCPQCGAMFTQKGNLLRHIKL [46F_47V_49P_50Q_52G_53A_54M_55F_67L_, Q9UKT9] | -2.14 | -0.591 | 0.3 | -0.862 |
| FECPQCGAFFTQKGNLLRHIKL [46F_47E_49P_50Q_52G_53A_54F_55F_67L_, Q9UKT9] | -2.8 | -3.69 | -1.82 | -1.91 |
| FECDQCGAAFTQKGNLLRHIKL [46F_47E_49D_50Q_52G_53A_54A_55F_67L_, Q9UKT9] | -1.3 | -3.38 | -1.76 | -1.6 |
| FTCEQCGACFTQKGNLLRHIKL [46F_47T_49E_50Q_52G_53A_54C_55F_67L_, Q9UKT9] | -1.75 | -1.02 | 0.816 | 0.182 |
| FWCPQCGAVFTQKGNLLRHIKL [46F_47W_49P_50Q_52G_53A_54V_55F_67L_, Q9UKT9] | -0.18 | 1.02 | 0.693 | -0.596 |
